# Positions count from the first letter of the chain named.
# How the values were obtained:
# Assay in all cases: yeast three-hybrid, YBZ-1, SC-Leu-His + 0.5 mM 3-AT, 4 days
# Conditions in all cases: tags: N-Gal4 AD-HA kept; label: inside an RPR1-promoter hybrid RNA with tandem MS2 sites; ssRNA
# PUM1 PUF domain R5-KPC = PUM1 PUF domain R5-KPC (Homo sapiens, UniProt Q14671 828-1176, C1007K;R1008P;Q1011C)
# Method in brief: (§1)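 A centromeric plasmid in strain YBZ-1 co-expressed Pumilio-1 PUF domain libraries, randomized at the three base-contacting residues of each repeat, with matching RNA elements; the strain carries a LexA–MS2 coat fusion and a HIS3 reporter. After four days on SC-Leu (input) or SC-Leu-His + 0.5 mM 3-AT (selection), the repeat regions were PCR-amplified and Illumina-sequenced. The interaction score is the log change in variant frequency from input to selection, using log2 and a pseudocount of 1 where absent.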
# PUM1 PUF domain R5-DRC = PUM1 PUF domain R5-DRC (Homo sapiens, UniProt Q14671 828-1176, C1007D;Q1011C)
# Method in brief: as §1
# PUM1 PUF domain R5-DHV = PUM1 PUF domain R5-DHV (Homo sapiens, UniProt Q14671 828-1176, C1007D;R1008H;Q1011V)
# Method in brief: as §1
# PUM1 PUF domain R6-EWC = target: T1, PUM1 PUF domain R6-EWC (Homo sapiens, UniProt Q14671 828-1176, N1043E;Y1044W;Q1047C)
# T1 sequence: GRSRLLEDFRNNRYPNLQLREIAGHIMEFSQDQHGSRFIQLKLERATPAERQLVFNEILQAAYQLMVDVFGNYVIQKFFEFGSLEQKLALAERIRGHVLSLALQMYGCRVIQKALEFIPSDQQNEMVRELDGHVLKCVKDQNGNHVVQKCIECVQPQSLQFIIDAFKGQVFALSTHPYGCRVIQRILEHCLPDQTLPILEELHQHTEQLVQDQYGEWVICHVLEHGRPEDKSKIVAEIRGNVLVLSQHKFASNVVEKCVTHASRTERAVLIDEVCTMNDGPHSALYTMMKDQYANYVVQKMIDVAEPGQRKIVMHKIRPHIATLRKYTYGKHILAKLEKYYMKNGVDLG
# Method in brief: as §1
# PUM1 PUF domain R6-NWP = target: T2, PUM1 PUF domain R6-NWP (Homo sapiens, UniProt Q14671 828-1176, Y1044W;Q1047P)
# T2 sequence: T1 sequence with E216N, C220P
# Method in brief: as §1
# PUM1 PUF domain R7-RIQ = PUM1 PUF domain R7-RIQ (Homo sapiens, UniProt Q14671 828-1176, S1079R;N1080I;E1083Q)
# Method in brief: as §1
# PUM1 PUF domain R3-EWS = PUM1 PUF domain R3-EWS (Homo sapiens, UniProt Q14671 828-1176, C935E;R936W;Q939S)
# Method in brief: as §1
# PUM1 PUF domain R3-GRP = PUM1 PUF domain R3-GRP (Homo sapiens, UniProt Q14671 828-1176, C935G;Q939P)
# Method in brief: as §1
# PUM1 PUF domain R3-SRC = PUM1 PUF domain R3-SRC (Homo sapiens, UniProt Q14671 828-1176, C935S;Q939C)
# Method in brief: as §1
# PUM1 PUF domain R7-KYR = PUM1 PUF domain R7-KYR (Homo sapiens, UniProt Q14671 828-1176, S1079K;N1080Y;E1083R)
# Method in brief: as §1
# PUM1 PUF domain R1-NRR = PUM1 PUF domain R1-NRR (Homo sapiens, UniProt Q14671 828-1176, S863N;Q867R)
# Method in brief: as §1
sequence,measurement,setting,value
GGCUAGAACUAGUGGAUCCCCCGGCGCCCGGCGGCUCGAGCCCGGGUAAGUGUCAAUAGUCUGCAUGCCGCCGGGCGCCAUGCCUGCAGGUCGACUCUAGAAAACAUG,binding signal,PUM1 PUF domain R5-KPC,4.19 log2 enrichment (interaction score)
same,binding signal,PUM1 PUF domain R5-DRC,3.58 log2 enrichment (interaction score)
same,binding signal,PUM1 PUF domain R5-DHV,3.11 log2 enrichment (interaction score)
GGCUAGAACUAGUGGAUCCCCCGGCGCCCGGCGGCUCGAGCCCGGGUAAGUGUUAAUAGUCUGCAUGCCGCCGGGCGCCAUGCCUGCAGGUCGACUCUAGAAAACAUG,binding signal,PUM1 PUF domain R5-DRC,4.23 log2 enrichment (interaction score)
same,binding signal,PUM1 PUF domain R5-DHV,4.07 log2 enrichment (interaction score)
GGCUAGAACUAGUGGAUCCCCCGGCGCCCGGCGGCUCGAGCCCGGGUAAGUGGAAAUAGUCUGCAUGCCGCCGGGCGCCAUGCCUGCAGGUCGACUCUAGAAAACAUG,binding signal,PUM1 PUF domain R6-EWC,3.23 log2 enrichment (interaction score)
same,binding signal,PUM1 PUF domain R6-NWP,2.26 log2 enrichment (interaction score)
GGCUAGAACUAGUGGAUCCCCCGGCGCCCGGCGGCUCGAGCCCGGGUAAGUUUAAAUAGUCUGCAUGCCGCCGGGCGCCAUGCCUGCAGGUCGACUCUAGAAAACAUG,binding signal,PUM1 PUF domain R7-RIQ,4.25 log2 enrichment (interaction score)
GGCUAGAACUAGUGGAUCCCCCGGCGCCCGGCGGCUCGAGCCCGGGUAAGUGUAAGUAGUCUGCAUGCCGCCGGGCGCCAUGCCUGCAGGUCGACUCUAGAAAACAUG,binding signal,PUM1 PUF domain R3-EWS,5.34 log2 enrichment (interaction score)
same,binding signal,PUM1 PUF domain R3-GRP,3.91 log2 enrichment (interaction score)
same,binding signal,PUM1 PUF domain R3-SRC,4.05 log2 enrichment (interaction score)
GGCUAGAACUAGUGGAUCCCCCGGCGCCCGGCGGCUCGAGCCCGGGUAAGUGUAAUUAGUCUGCAUGCCGCCGGGCGCCAUGCCUGCAGGUCGACUCUAGAAAACAUG,binding signal,PUM1 PUF domain R3-EWS,4.58 log2 enrichment (interaction score)
same,binding signal,PUM1 PUF domain R3-GRP,2.44 log2 enrichment (interaction score)
same,binding signal,PUM1 PUF domain R3-SRC,2.75 log2 enrichment (interaction score)
GGCUAGAACUAGUGGAUCCCCCGGCGCCCGGCGGCUCGAGCCCGGGUAAGUAUAAAUAGUCUGCAUGCCGCCGGGCGCCAUGCCUGCAGGUCGACUCUAGAAAACAUG,binding signal,PUM1 PUF domain R7-KYR,3.64 log2 enrichment (interaction score)
GGCUAGAACUAGUGGAUCCCCCGGCGCCCGGCGGCUCGAGCCCGGGUAAGUGUAAAUUGUCUGCAUGCCGCCGGGCGCCAUGCCUGCAGGUCGACUCUAGAAAACAUG,binding signal,PUM1 PUF domain R1-NRR,2.34 log2 enrichment (interaction score)

# — PMC8384837, “Expanding the binding specificity for RNA recognition by a PUF domain”
